Data published in ChEMBL document CHEMBL1961873, “Compounds: GSK PKIS; Assays: Nanosyn kinase panel” (2012).

Tests used:
[1] = molecular target: Protein kinase C gamma type (Homo sapiens) (UniProt P05129); conditions: at 1 µM;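 note: each value is an averaged percent inhibition of the enzyme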
[2] = molecular target: T1, Protein kinase C iota type (Homo sapiens) (UniProt P41743); conditions: at 0.1 µM
T1 sequence (whole entry): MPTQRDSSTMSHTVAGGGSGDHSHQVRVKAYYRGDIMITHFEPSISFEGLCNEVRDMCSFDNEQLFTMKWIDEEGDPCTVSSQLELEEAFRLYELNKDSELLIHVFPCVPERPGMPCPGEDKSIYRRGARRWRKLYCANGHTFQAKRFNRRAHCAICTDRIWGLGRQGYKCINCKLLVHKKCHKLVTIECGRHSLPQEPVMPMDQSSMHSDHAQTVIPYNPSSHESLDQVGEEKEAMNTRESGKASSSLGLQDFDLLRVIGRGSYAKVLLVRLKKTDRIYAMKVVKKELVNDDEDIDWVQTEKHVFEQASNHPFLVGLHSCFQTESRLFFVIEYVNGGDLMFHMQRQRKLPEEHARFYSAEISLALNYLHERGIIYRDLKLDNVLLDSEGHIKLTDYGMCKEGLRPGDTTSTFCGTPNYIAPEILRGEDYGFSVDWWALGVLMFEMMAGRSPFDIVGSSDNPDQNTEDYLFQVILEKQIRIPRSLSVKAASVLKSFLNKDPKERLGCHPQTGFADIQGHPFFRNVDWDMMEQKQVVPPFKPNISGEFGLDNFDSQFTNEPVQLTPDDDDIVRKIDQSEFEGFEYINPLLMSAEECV

[3] = molecular target: T1, Protein kinase C iota type (Homo sapiens); conditions: at 1 µM
[4] = molecular target: Protein kinase C theta type (Homo sapiens) (UniProt Q04759); conditions: at 0.1 µM
[5] = molecular target: Protein kinase C theta type (Homo sapiens) (UniProt Q04759); conditions: at 1 µM
[6] = molecular target: Protein kinase C beta type (Homo sapiens) (UniProt P05771); conditions: at 0.1 µM
[7] = molecular target: Protein kinase C beta type (Homo sapiens) (UniProt P05771); conditions: at 1 µM
[8] = molecular target: T2, Serine/threonine-protein kinase D1 (Homo sapiens) (UniProt Q15139); conditions: at 0.1 µM
T2 sequence (whole entry): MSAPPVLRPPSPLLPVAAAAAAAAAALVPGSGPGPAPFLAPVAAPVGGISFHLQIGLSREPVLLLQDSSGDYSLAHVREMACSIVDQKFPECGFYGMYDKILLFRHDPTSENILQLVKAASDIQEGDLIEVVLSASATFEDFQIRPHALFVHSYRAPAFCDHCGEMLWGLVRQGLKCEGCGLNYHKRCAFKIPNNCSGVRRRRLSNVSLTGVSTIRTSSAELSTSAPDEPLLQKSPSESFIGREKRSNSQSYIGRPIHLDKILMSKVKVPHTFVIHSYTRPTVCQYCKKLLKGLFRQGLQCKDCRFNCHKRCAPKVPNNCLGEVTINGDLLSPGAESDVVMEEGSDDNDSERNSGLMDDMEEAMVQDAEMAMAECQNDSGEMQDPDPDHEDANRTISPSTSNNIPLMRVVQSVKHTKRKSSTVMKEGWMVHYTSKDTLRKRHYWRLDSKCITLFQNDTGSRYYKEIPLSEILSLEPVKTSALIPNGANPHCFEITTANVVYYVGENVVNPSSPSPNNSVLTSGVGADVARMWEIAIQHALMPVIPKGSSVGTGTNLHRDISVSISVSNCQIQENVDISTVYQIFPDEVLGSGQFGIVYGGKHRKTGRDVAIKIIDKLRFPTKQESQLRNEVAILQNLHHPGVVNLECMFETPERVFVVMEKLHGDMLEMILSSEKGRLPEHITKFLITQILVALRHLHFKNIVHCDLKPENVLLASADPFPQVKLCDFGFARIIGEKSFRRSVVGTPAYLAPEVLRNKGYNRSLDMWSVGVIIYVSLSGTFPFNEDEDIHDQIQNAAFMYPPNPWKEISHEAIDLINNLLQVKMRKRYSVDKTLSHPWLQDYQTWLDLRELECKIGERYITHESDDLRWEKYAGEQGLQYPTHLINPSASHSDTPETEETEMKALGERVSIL

[9] = molecular target: T2, Serine/threonine-protein kinase D1 (Homo sapiens); conditions: at 1 µM
[10] = molecular target: T3, Serine/threonine-protein kinase D2 (Homo sapiens) (UniProt Q9BZL6); conditions: at 0.1 µM;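 note: reported percent inhibition values are means, part of the GSK PKIS kinase panel screen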
T3 sequence (whole entry): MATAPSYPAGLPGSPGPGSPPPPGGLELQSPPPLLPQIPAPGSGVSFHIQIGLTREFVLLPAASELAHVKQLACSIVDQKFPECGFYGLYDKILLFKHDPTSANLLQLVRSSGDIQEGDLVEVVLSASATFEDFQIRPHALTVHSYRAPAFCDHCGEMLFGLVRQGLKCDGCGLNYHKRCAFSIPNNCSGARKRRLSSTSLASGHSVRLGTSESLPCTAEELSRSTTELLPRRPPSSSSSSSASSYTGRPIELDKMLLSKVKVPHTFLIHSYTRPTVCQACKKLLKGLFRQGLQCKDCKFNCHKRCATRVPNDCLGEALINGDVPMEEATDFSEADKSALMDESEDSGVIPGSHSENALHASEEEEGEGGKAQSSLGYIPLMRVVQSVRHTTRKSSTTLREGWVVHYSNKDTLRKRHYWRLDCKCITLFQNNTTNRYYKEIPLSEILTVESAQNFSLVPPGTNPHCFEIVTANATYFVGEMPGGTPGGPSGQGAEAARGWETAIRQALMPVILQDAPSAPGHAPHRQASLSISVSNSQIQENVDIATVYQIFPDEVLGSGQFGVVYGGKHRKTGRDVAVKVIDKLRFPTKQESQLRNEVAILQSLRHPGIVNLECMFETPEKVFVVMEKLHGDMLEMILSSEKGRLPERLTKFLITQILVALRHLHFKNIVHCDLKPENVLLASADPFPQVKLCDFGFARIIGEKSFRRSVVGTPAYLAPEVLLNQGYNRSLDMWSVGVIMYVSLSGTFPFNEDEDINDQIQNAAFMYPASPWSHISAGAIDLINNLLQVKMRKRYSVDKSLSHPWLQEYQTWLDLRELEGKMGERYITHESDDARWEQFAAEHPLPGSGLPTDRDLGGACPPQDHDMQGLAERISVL

Sequence of Protein kinase C beta type (Homo sapiens) (P05771 2-671 limits assumed): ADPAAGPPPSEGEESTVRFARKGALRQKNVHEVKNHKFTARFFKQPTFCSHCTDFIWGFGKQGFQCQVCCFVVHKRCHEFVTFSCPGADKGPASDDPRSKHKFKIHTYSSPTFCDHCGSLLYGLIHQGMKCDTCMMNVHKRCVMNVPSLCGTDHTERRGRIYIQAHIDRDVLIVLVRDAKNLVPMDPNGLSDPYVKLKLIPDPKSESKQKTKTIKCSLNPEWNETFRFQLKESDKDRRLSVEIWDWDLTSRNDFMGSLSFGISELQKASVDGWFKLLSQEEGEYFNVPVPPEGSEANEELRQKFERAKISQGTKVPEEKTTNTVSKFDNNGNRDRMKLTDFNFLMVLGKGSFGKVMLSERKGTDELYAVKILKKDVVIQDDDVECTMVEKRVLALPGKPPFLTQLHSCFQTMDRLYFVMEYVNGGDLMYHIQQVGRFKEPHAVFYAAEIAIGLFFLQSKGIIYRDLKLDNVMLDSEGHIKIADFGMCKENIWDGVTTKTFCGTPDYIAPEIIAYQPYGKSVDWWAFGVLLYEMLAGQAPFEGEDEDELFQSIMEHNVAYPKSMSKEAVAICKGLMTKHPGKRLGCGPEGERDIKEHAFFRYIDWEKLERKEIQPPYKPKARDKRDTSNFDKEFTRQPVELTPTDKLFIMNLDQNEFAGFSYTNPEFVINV
Sequence of Protein kinase C theta type (Homo sapiens) (Q04759 whole entry, looked up): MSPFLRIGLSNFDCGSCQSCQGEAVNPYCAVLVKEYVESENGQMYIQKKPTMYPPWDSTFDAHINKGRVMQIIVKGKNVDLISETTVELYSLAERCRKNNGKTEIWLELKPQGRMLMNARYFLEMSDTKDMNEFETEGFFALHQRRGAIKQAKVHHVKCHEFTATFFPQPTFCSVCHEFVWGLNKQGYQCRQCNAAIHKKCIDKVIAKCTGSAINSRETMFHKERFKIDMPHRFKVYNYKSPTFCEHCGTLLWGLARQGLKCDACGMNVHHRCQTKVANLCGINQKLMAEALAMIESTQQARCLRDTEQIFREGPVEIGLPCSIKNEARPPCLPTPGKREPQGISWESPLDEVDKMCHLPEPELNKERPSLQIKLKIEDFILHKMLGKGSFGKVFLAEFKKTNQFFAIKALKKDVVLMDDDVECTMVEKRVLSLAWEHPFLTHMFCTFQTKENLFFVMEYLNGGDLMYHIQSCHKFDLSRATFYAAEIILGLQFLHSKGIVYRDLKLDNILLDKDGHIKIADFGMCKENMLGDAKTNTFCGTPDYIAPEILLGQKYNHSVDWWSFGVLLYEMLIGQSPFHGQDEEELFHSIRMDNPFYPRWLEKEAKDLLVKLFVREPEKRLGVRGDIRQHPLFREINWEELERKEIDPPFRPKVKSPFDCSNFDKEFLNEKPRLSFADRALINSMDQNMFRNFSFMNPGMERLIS

Compound	inhibition [1] [%]	inhibition [2] [%]	inhibition [3] [%]	inhibition [4] [%]	inhibition [5] [%]	inhibition [6] [%]	inhibition [7] [%]	inhibition [8] [%]	inhibition [9] [%]	inhibition [10] [%]
Cc1ccc(O)cc1Nc1ccnc2cc(-c3ccccn3)ccc12	4.48	2.29	4.56	2.6	1.93	1.13	1.55	5.06	28.9	6.27
COc1cc2c(cc1Nc1nc(Nc3ccsc3C(N)=O)c3cc[nH]c3n1)N(C(=O)CN(C)C)CCC2(C)C	44	2.68	5.01	4.59	16.2	3.45	15	11.2	58.5	17.5
Nc1ncc(-c2cccc(S(N)(=O)=O)c2)c2scc(-c3ccc(F)c(Cl)c3)c12	2.77	1.76	2.27	1.73	2.11	0.92	1.52	6.59	35	8.43
COc1cc2ncn(-c3cc(OCc4ccccc4C(F)(F)F)c(C(=O)N(C)C)s3)c2cc1OC	0.13	-0.68	-2.2	0.14	-0.71	0.03	0.09	0.6	1.47	1.09
c1ccc(-c2nc3n(c2-c2ccc4c(c2)OCO4)CCC3)nc1	2.8	2.19	3.9	1.78	3.83	1.96	4.57	1.92	5.43	1.94
CCOc1ccc2c(-c3ccnc(Nc4cccc(C(F)(F)F)c4)n3)cnn2n1	2.94	1.45	0.72	0.84	0.7	0.45	0.29	3.34	3.21	3.62
CN(C)CCOc1ccc(-c2nc(-c3ccncc3)c(-c3ccc4c(c3)CC/C4=N\O)[nH]2)cc1	3.66	3.25	3.37	2.07	2.93	0.36	3.35	3.26	6.18	2.55
CCn1c(-c2nonc2N)nc2cnc(Oc3cccc(NC(=O)c4ccc(N(C)C)cc4)c3)cc21	28.3	6.04	45	5.55	32.3	4.27	21.8	1.61	4.29	1.81
COc1cc(/C=N/Nc2ncnc3[nH]ncc23)ccc1O	8.27	2.83	2.53	2.3	4.29	0.58	4.16	2.99	4.19	2.81
CN1CCC(n2cnc(-c3ccc(F)cc3)c2-c2ccnc(Nc3ccccc3)n2)CC1	33.8	1.53	1.32	1.16	4.03	27.4	66.5	5.32	39.6	7.44
c1cc(-c2cnn3nc(N4CCOCC4)ccc23)nc(NC2CC2)n1	1.85	1.79	3.89	1.39	1.61	0.87	1.89	3.97	39.6	6.38
COC(=O)Nc1nc2ccc(Oc3ccc(NC(=O)Nc4cccc(Cl)c4)cc3)cc2[nH]1	-1.47	0.42	0.23	0.36	0.17	0.5	0.57	2.7	3.03	1.6
CN1CCC(n2cnc(-c3ccc(F)cc3)c2-c2ccnc(N)n2)CC1	8.99	0.59	0.68	1.72	3.61	2.83	12.3	4.67	26.3	3.25
Fc1ccc(-c2cc(-c3c[nH]nc3-c3ccccn3)ccn2)cc1	1.87	2.53	0.58	3.15	5.06	1.48	1.07	4.79	26.9	6.43
O=S(=O)(CCNCc1ccc(-c2ccc3ncnc(Nc4ccc(OCc5cccc(F)c5)c(Cl)c4)c3c2)o1)c1ccccc1	6.38	4.15	4.31	2.33	2.85	2.03	2.6	5.17	7.32	5.52
NC(=O)c1sc(-n2cnc3ccc(C(F)(F)F)cc32)cc1OCc1ccccc1Br	3.75	0.8	0.82	1.63	2.57	1.28	1.31	2.72	3.86	3.59
CCN1CCC(CC(=O)Nc2n[nH]c3nnc(-c4cccc(F)c4F)cc23)CC1	1.09	0.63	1.36	0.68	1.31	0.16	0.85	0.72	1.85	2.45
